Screening results: PubChem, National Center for Advancing Translational Sciences (NCATS)
Rows were chosen to be rich in hits. Some 21% of all compounds tested hit in one or more screens of this group.
VP16 counter: counter-screen for ROR gamma inhibitors: Gal4-VP16 reporter | Drosophila S2 Gal4-VP16 UAS-luciferase, luminescence, 20 h | Potency, µM (doses to about 53.6 µM), for the others: top-dose activity, negative = inhibition, most hits filed as inhibitors | hit rate 3.5% among 310,000;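 further: Gal4-VP16 expression switched on by copper sulfate through the metallothionein promoter; potency means the concentration at half of the fitted maximal effect; nearly all actives have a fitted effect of over 50% in size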
IL1B secr inh: inhibitors of inflammasome signaling (IL-1 beta secretion). THP-1 LPS/ATP IL-1B secretion, AlphaLISA, 16 h; stronger effect = lower value. activity change, % at 57.5 µM. hit rate 4.7% among 360,000. AID 743279; in the data active means activity change below about -50%; inconclusive means mostly about -30% to -49%
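Secreted IL-1B measured by AlphaLISA bead assay after 16 h compound exposure of THP-1 cells; compounds (final up to 57.5 uM) added 1 h before LPS (250 ng/mL) and ATP (1.25 mM) stimulation; lower signal means less secretion.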
DT40 TDP1 CPT: growth inhibition of DT40 Tdp1-/-;hTDP1 cells with camptothecin (screen for TDP1 inhibitors). chicken DT40 Tdp1-/-;hTDP1 cells + 20 nM CPT, ATP luminescence, 48 h. Potency, µM (highest dose often 46.2 µM), without a hit: top-dose activity change, negative = growth inhibition, hits mostly inhibitors. hit rate 12% among 420,000. AID 686979; further: potency means the concentration at half of the fitted maximal effect; nearly all actives have a fitted effect of over 55% in size
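Chicken DT40 Tdp1-/- cells complemented with human TDP1, 400 cells/well, exposed to compounds plus 20 nM camptothecin for at least 48 h at 37 C; viability read as ATP content by CellTiter-Glo luminescence.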
RORgamma inh: ROR gamma (mouse) transcription inhibition; Potency, µM (highest dose often 53.6 µM), for the others: at the top dose activity change, negative = inhibition, usual class: inhibitors; P51450; Drosophila S2 Gal4-RORgamma UAS-luciferase reporter, 20 h; hit rate 5.4% among 310,000; further: potency means the concentration at half of the fitted maximal effect; nearly all actives have a fitted effect of over 60% in size
Target sequence (P51450 whole entry, looked up, the tested form may be a part): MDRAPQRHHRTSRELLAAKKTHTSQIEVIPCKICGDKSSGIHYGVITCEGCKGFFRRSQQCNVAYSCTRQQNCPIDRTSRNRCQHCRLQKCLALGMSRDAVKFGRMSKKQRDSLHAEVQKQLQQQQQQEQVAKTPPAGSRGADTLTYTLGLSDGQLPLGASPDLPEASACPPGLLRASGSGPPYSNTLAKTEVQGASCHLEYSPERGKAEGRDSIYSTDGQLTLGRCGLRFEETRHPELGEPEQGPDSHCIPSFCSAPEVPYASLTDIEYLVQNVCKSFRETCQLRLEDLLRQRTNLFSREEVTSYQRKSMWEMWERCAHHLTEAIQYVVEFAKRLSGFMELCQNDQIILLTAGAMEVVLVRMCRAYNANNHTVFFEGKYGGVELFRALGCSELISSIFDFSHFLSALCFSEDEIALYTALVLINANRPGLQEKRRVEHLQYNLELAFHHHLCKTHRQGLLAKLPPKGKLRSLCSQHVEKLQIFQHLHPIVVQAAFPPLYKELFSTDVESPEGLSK
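Using a luciferase readout, inhibitors were identified by reduced reporter activity in Drosophila cells coexpressing a copper-inducible Gal4–ROR gamma fusion and UAS-driven Photinus luciferase, incubated 20 hr after 700 uM copper sulfate.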
TDP1 cell noCPT: qHTS for Inhibitors of human tyrosyl-DNA phosphodiesterase 1 (TDP1): qHTS in cells in absence of CPT; Potency, µM (highest dose often 46.2 µM), inactives show at the top dose activity change, negative = growth inhibition, actives largely listed as inhibitors; DT40 Tdp1-/- hTDP1 cells, no CPT, ATP luminescence, 48 h; hit rate 15% among 420,000; AID 686978, 2013; further: potency means the concentration at half of the fitted maximal effect; nearly all actives have a fitted effect of over 55% in size
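No-CPT arm: Tdp1-/-;hTDP1 DT40 cells (400/well) plus compounds, incubated ≥48 hr at 37 °C. Readout CellTiter-Glo luminescence.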
ELG1 DNA repair: inhibitors of ELG1-dependent DNA repair in HEK293T cells | HEK293T ELG1-luciferase reporter, luminescence, 16 h; DNA damage induced by 5-fluorouridine | Potency, µM (series often up to 46.1 µM), for inactives: at the highest dose activity change, negative = inhibition, actives largely listed as inhibitors | hit rate 2.3% among 330,000 | AID 504467; further: potency means the concentration at half of the fitted maximal effect; nearly all actives have a fitted effect of over 55% in size
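Reporter activity after DNA damage by 5-fluorouridine is monitored. Compound-treated cells incubate 16 hr at 37 °C, then ONE-Glo is added for 30 min before luminescence reading.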
* = called active by the depositor; ? = inconclusive; . = no result shown; [ ] = another dose, or the depositor's remark. Unless noted, the call rests on the fitted dose curve; in most records, active means well fitted curve in the direction sought with a large enough effect; inconclusive means small, poorly fitted or top-dose-only effect, or another doubt; inactive means no such curve, though single readings can be large; an effect the other way counts as inactive or inconclusive. On the % scale 0 is the no-effect control and ±100 the full control effect.

SMILES	VP16 counter	IL1B secr inh	DT40 TDP1 CPT	RORgamma inh	TDP1 cell noCPT	ELG1 DNA repair
COc1ccccc1N1CCN(C(=O)Nc2ccc([N+](=O)[O-])cc2)CC1	-6%	-14	?	?	16µM*	15µM*
C=CCN(CC=C)S(=O)(=O)c1ccc(NC(=S)NC(=O)/C=C/c2ccc(C)cc2)cc1	?	-2	?	10µM*	?	.
CCCN(CCC)C(=O)CSc1nc2ccccc2c(=O)n1C1CCCC1	-8%[0.365 µM]	0	13µM*	46%	13µM*	?
Cn1ccc2c(N3CCCCC3)cc3c(c21)C1CCC3C1 (centres undefined)	.	3	?	.	?	.
NC(=O)C1CC(=O)N(c2ccc(OCC(=O)N3CCCC3)cc2)C1 (centres undefined)	.	-1	2%	.	-14%	.
Cc1ccc(Cl)cc1NC(=O)CSc1nnc(C)n1-c1ccccc1	5.6µM*	-2	-26%	4µM*	-13%	-16%
Cc1ccccc1NC(=S)NCCC(c1ccccc1)c1ccccc1	13µM*	-62*	?	5µM*	?	-2%
Cc1ccc(-n2nnnc2SCC(=O)Nc2cccnc2Cl)cc1	13µM*	18	-12%	?	?	-6%
COc1ccccc1CNC(=O)c1ccc2c(c1)sc1nc(-c3ccc(F)cc3)cn12	.	.	7.3µM*	.	8.2µM*	.
O=C(NCCOc1ccccc1F)c1cc([N+](=O)[O-])ccc1N1CCOCC1	-11%	14	5.2µM*	-2%	3.7µM*	?
N/C(Cc1ccc([N+](=O)[O-])cc1)=N\OC(=O)c1ccccc1Br	11µM*	?	?	?	?	-10%
CCOc1ccccc1N(CC(=O)NCC1CCCO1)C(=O)CCC(=O)Nc1cc(C)on1 (centres undefined)	8%	1	2%	-37%	-16%	5%
Cc1csc2nc(O)c(C(=O)NC3CCCCCC3)c(=O)n12	.	17	?	.	5.2µM*	22%
CC1(OC(=O)CCc2ccccc2)C(=O)C=C2C=C(c3ccc(C#N)cc3)OC=C2C1=O (centres undefined)	-1%	.	.	28%	.	.
CCC(=O)N(c1nnc(SCC(=O)Nc2ccccc2Cl)s1)C1CC1	.	22	0%	.	13%	-11%
COC(=O)NC(/C(C(=O)OC)=C(\C)NCc1ccccc1)c1cccc(C)c1 (centres undefined)	-14%[10 µM]	.	.	-11%[10 µM]	.	.
COc1ccc(Cc2c(-c3cccc(Br)c3)nc3ccc(Cl)cn23)c(C)c1	.	20	0%	.	?	.
CCN(CC)S(=O)(=O)c1cc(NC(=O)CCCOc2ccc(C(C)=O)cc2)ccc1C	-22%	-2	?	25%	18µM*	16µM*
O=S(=O)(Nc1ccc(Cl)cc1NS(=O)(=O)c1ccccc1)c1ccccc1	.	-6	?	.	?	.
CCCCOc1ccc(CNC(=O)c2cccc(NC(=O)N3CCSc4ncccc43)c2)cc1	.	.	?	.	16µM*	.
COc1cc(C(=O)Nc2ccc(NC(=O)c3ccc(Br)cc3)cc2)cc(OC)c1OC	.	.	-2%	.	-4%	.
COc1ccc(C(C)(C)C)cc1NC(=O)c1cncc(Br)c1	-2%	-22	?	32%	18µM*	-7%
CC(=O)N1CCc2cc(Br)cc(S(=O)(=O)N3CCC(C(=O)O)CC3)c21	-5%	-10	2%	-4%	-15%	21%
COCOCCn1cc(CN2CCS(=O)(=O)N(Cc3ccc(-c4ccc(C)cc4)cc3)C(CC(C)C)C2=O)nn1 (centres undefined)	.	-21	-64%	.	?	.
COc1cccc(CNC(=O)c2ccc3c(c2)sc2nc(-c4ccccc4)cn23)c1OC	.	.	9.2µM*	.	5.8µM*	.
SMILES	VP16 counter	IL1B secr inh	DT40 TDP1 CPT	RORgamma inh	TDP1 cell noCPT	ELG1 DNA repair
O=C(CCCn1c(=O)[nH]c2ccc(Br)cc2c1=O)N1CCN(c2cccc(Cl)c2)CC1	.	.	15µM*	.	8.2µM*	.
CCCCNS(=O)(=O)c1ccc2nc(-c3cccnc3)cc(C(=O)NCCCOC(C)C)c2c1	.	.	-29%	.	?	.
CCCN1C(=O)c2[nH]nc(-c3ccccc3O)c2C1c1cccc(OCc2ccccc2)c1 (centres undefined)	.	.	21µM*	.	9.2µM*	.
COc1ccc(CNc2oc(COc3cccc(C)c3)nc2C#N)cc1	.	.	4.1µM*	.	?	.
NS(=O)(=O)c1ccc(NC(=O)Cc2c(F)cccc2Cl)cc1	-5%	4	-5%	14%	-8%	4%
Cc1ccsc1C(=O)N1CCCCCC1(C)C(=O)NCC(C)C (centres undefined)	.	23	-13%	.	-2%	.
CC(C)(C)OC(=O)C[C@H]1C/C=C\C[C@@H](CC(=O)N(CCO)Cc2ccccc2)C(=O)N[C@H](C(C)(C)C)COC1=O	.	2	?	.	15µM*	5%
COc1ccc2c(c1)c1c(c(=O)n(Cc3ccccc3)c(=O)n1Cc1cc(C)ccc1C)n2C	.	.	7%	.	-8%	.
Cc1cc(Nc2nc3ccccc3nc2Cl)n(-c2ccc([N+](=O)[O-])cc2)n1	-5%	-87*	18µM*	5%	13µM*	21µM*
O=C(CCCCCn1c(=O)[nH]c2ccccc2c1=O)NCc1cccc(Cl)c1	.	.	-19%	.	-25%	.
O=C(Cc1ccc2c(c1)OCCO2)N/N=C/c1ccco1	.	-14	2%	.	-9%	30%
COc1cc(=O)[nH]c(SCC(=O)Nc2nc3c(s2)CCCC3)n1	-8%	44	23µM*	29%	?	-46%
COCCn1c(-c2cccs2)nc2nc3ccccc3nc21	1%	25	?	-29%	?	0%
CCOC(=O)c1c(C)[nH]c(C)c1S(=O)(=O)N(C)CC(=O)Nc1ccc(CC)cc1	.	.	-27%	.	-20%	.
Brc1cccc(/C=N/Nc2nn[nH]n2)c1	?	-11	-17%	-79%	-25%	4%
CC(C)Cn1c(SCC(=O)NCc2ccc(Cl)cc2)nnc1-c1cccc(S(=O)(=O)N2CCOCC2)c1	-18%	-1	?	26%	21µM*	?
C/C(=N\NC(=O)c1ccccc1)c1c(C)[nH]n(-c2ccccc2)c1=O	1.3µM*	103	0.15µM*	0.89µM*	0.41µM*	?
COc1ccc(CNc2oc(-c3ccc(COc4ccc(Cl)cc4)o3)nc2C#N)cc1	.	.	-53%	.	?	.
CCOc1ccc(OCCOC(=O)CN(C)S(=O)(=O)c2ccc(NC(C)=O)cc2)cc1	.	-12	-3%	.	0%	22%
